From PubChem
PPARg SRC-3 ag = PPARgamma agonists recruiting SRC-3 coactivator, primary screen, biochemical; Peroxisome proliferator-activated receptor gamma (Homo sapiens), P37231; biochemical PPARgamma/SRC-3 coactivator recruitment assay; activation, % at 8 µM; hit rate 0.26% among 200,000; AID 731, 2007; in the data active = activation above about 23%;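 note: 0% = DMSO and 100% = reference agonist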
Target sequence (P37231 whole entry, looked up): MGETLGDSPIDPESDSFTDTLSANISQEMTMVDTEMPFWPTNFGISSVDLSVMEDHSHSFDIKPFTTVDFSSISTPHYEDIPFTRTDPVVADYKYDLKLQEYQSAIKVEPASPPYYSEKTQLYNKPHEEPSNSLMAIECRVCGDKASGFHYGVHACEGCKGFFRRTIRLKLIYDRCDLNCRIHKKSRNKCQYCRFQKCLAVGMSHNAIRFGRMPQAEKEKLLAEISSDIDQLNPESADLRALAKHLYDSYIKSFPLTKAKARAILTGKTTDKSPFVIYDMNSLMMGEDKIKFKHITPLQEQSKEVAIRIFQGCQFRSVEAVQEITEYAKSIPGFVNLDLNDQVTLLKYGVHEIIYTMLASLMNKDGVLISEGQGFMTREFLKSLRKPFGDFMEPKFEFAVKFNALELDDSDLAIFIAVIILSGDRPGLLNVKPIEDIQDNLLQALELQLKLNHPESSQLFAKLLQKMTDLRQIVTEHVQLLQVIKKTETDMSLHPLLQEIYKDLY
PPARg SRC-2 ag = agonists of PPARg-SRC-2 recruitment, primary screen, biochemical, HTS | hit rate 0.34% among 200,000 | activation, % at 8 µM | PPARgamma LBD-SRC-2 recruitment | Peroxisome proliferator-activated receptor gamma (Homo sapiens), P37231 | AID 1032, 2008; in the data active = activation above about 22%;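 note: 0% = vehicle and 100% = reference agonist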
PPARg SRC1 recr = PPARgamma agonists recruiting SRC-1 coactivator, primary screen, biochemical | Peroxisome proliferator-activated receptor gamma (Homo sapiens), P37231 | PPARgamma-SRC-1 coactivator recruitment biochemical assay | activation, % at 8 µM | hit rate 0.41% among 200,000; in the data active = activation above about 19%;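 note: 0% = DMSO and 100% = reference agonist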
SRC1 TRFRET art = TR-FRET detection interference compounds, primary screen, artefact control for PPARgamma SRC-1 recruitment agonists, biochemical, TR-FRET emission ratio; TR-FRET detection artefact counter-screen; active compounds read high; TR-FRET ratio at 8 µM; hit rate 0.34% among 99,000; AID 1051, 2008; in the data active = TR-FRET ratio above about 2300
TR-FRET SRC-2 ct = TR-FRET signal artefacts, primary screen, artefact control for PPARgamma SRC-2 agonist project, biochemical | hit rate 0.4% among 200,000 | TR-FRET ratio at 8 µM | TR-FRET artefact counter-screen; active compounds read high | AID 1049, 2008
SRC3 TRFRET art = TR-FRET detection interference compounds, artefact control for PPARgamma SRC-3 recruitment agonists, biochemical, TR-FRET ratio; TR-FRET ratio at 8 µM; hit rate 0.39% among 99,000; TR-FRET artefact counter-screen, PPARgamma/SRC-3 format; active compounds read high
PPARg SRC2 ag = agonists of PPARgamma SRC-2 coactivator recruitment, confirmation, biochemical, HTS. activation, % at 8 µM. AID 1297, 2008. biochemical SRC-2 recruitment by PPARgamma. hit rate 52% among 790. shares compounds with PPARg SRC-3 ag; in the data active = activation above about 22%;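 note: 0% = vehicle alone and 100% = reference agonist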
PPARg SRC1 ag = PPARgamma agonists recruiting SRC-1 coactivator, confirmation, biochemical; hit rate 43% among 790; shares compounds with PPARg SRC-3 ag; PPARgamma–SRC-1 coactivator recruitment biochemical assay; AID 1300, 2008; activation, % at 8 µM; in the data active = activation above about 20%;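 note: 0% = vehicle wells and 100% = reference agonist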
PPARg SRC3 ag = PPARgamma-driven SRC-3 coactivator recruitment agonists, confirmation, biochemical | hit rate 29% among 790 | shares compounds with PPARg SRC-3 ag | AID 1301, 2008 | activation, % at 8 µM | biochemical PPARgamma-SRC-3 coactivator recruitment, agonist mode; in the data active = activation above about 24%;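 note: 0% = vehicle wells and 100% = reference agonist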
* = called active by the depositor; nt = not tested or not shown. An excerpt weighted towards active compounds, which were near 0.9% of everything screened. Cut-off read from the data, not from the text of the source, unless noted: active = TR-FRET ratio above about 2000; inactive = the rest.

SMILES	PPARg SRC-3 ag	PPARg SRC-2 ag	PPARg SRC1 recr	SRC1 TRFRET art	TR-FRET SRC-2 ct	SRC3 TRFRET art	PPARg SRC2 ag	PPARg SRC1 ag	PPARg SRC3 ag
COc1ccc(-n2ncc3c(NC(C)C)ncnc32)cc1	8	6	19*	nt	1605	nt	6	4	1
COc1ccc(C2CC(c3ccccc3)=NN2C(=O)COC(=O)c2cnc(Cl)c(Cl)c2)cc1 (stereo not given)	-7	-15	-3	1574	1668	1351	nt	nt	nt
COc1ccc(N(CN2C(=O)C3CC=CCC3C2=O)C(=O)c2ccco2)cc1 (stereo not given)	12	5	19*	nt	1738	nt	5	3	2
COc1cccc(CN(C(=O)Cn2nnc(-c3ccccc3F)n2)C(C(=O)NC(C)(C)C)c2ccncc2)c1 (stereo not given)	9	11	-3	1885	1634	1638	nt	nt	nt
CC(=O)Nc1ccc(NC(=O)C(Cc2ccccc2)NC(=O)C2CCC(C)CC2)cc1 (stereo not given)	-1	0	0	1664	1536	1392	nt	nt	nt
CCc1ccc(-n2c(SCC(=O)Nc3cccc(S(=O)(=O)NC4=NCCCCC4)c3)nc3ccccc3c2=O)cc1	2	-1	-10	1667	1490	1653	nt	nt	nt
O=c1c2c(-c3cccs3)csc2ncn1-c1ccccc1	2	0	-2	nt	1481	nt	nt	nt	nt
O=C(CCN1CCCCC1)NNC(=O)C12CC3CC(CC(C3)C1)C2	2	7	5	1764	1600	1448	nt	nt	nt
O=C(Nc1ccc2oc(-c3ccncc3)nc2c1)c1ccccc1F	39*	47*	49*	nt	1409	nt	2	0	1
O=C(O)CSc1ncnc2c1oc1ccccc12	24	26*	19*	nt	1845	nt	18	13	11
Cc1cc(NC(=O)c2cc([N+](=O)[O-])cc([N+](=O)[O-])c2C)no1	-1	-3	-2	1531	1604	1443	nt	nt	nt
O=C(CCCCCn1c(=S)[nH]c2cc3c(cc2c1=O)OCO3)N1CCN(C(=O)c2ccco2)CC1	26*	32*	13	nt	1629	nt	-1	-1	2
CCC(OC(=O)c1cc2sccc2n1C)C(=O)NCc1ccco1 (stereo not given)	14	10	31*	nt	1504	nt	16	25*	26*
COc1ccccc1CNC(=O)CSc1cc(=O)n(C)c2ccccc12	10	25*	22*	2191	2116*	1939	7	9	5
N#CC(=C=[N-])C1=C(C#N)C(c2ccccc2F)C([n+]2ccccc2)C(O)(C2CC2)N1 (stereo not given)	71*	75*	32*	nt	3792*	nt	12	9	10
CC(=O)c1cccc(S(=O)(=O)N2CCN(c3nc4cc(C)cc(C)c4cc3C#N)CC2)c1	39*	-6	26*	nt	1642	nt	-1	-2	-4
CCCc1nc2ccc(NC(=O)NCCC(=O)OCC)cc2c(=O)n1Cc1cccc(Cl)c1	0	5	6	nt	1646	nt	nt	nt	nt
Cc1cccc(CN(C(=S)Nc2c(C)cccc2C)c2cccnc2)c1	8	2	10	1905	1579	1486	nt	nt	nt
Cc1ccc(C2C(C(=O)c3ccco3)=C(O)C(=O)N2c2nnc(C)s2)cc1 (stereo not given)	34*	20	24*	nt	1957	nt	14	12	10
O=C(COC(=O)c1cc(-c2ccc(Cl)s2)nc2ccccc12)NCc1ccco1	18	19	13	nt	1744	nt	nt	nt	nt
O=C(O)c1ccc(NCCC2=CCCCC2)c([N+](=O)[O-])c1	0	8	4	1597	1537	1722	nt	nt	nt
CC(=O)c1sc(N2CCOCC2)nc1-c1ccccc1	27*	17	33*	2416*	2097*	2416*	37*	28*	24
CCn1c(=O)cc(SCC(=O)Nc2ccc(Cl)cc2)c2ccccc21	20	2	39*	nt	1617	nt	34*	23*	24
CN(C)c1ccc(N=C/C=C2/N(C)c3ccccc3C2(C)C)cc1	17	32*	28*	2167	2099*	2085*	13	12	8
CSc1ccccc1NC(=O)COc1ccccc1Cl	-3	-5	-2	nt	1577	nt	nt	nt	nt
SMILES	PPARg SRC-3 ag	PPARg SRC-2 ag	PPARg SRC1 recr	SRC1 TRFRET art	TR-FRET SRC-2 ct	SRC3 TRFRET art	PPARg SRC2 ag	PPARg SRC1 ag	PPARg SRC3 ag
CC(C)Nc1nc(Oc2ccc(Cl)cc2)cc(C(F)(F)F)n1	6	23*	11	nt	1676	nt	0	3	0
O=C(c1ccco1)N1N=C(c2ccc(Cl)cc2)CC1(O)C(F)(F)F (stereo not given)	6	3	5	1753	1680	1690	nt	nt	nt
c1ccc(-c2nc3ccccc3s2)nc1	1	0	0	nt	1587	nt	nt	nt	nt
CCn1c(=O)cc(SCC(=O)Nc2cccc(C)n2)c2ccccc21	38*	37*	58*	3815*	3523*	3307*	48*	32*	34*
Cc1cccc(OCC(=O)Nc2nnc(-c3ccco3)s2)c1	20	28*	28*	2686*	2106*	2164*	36*	28*	22
FC(F)Oc1ccc(NC(=S)NCc2ccccc2)cc1	-2	-8	-2	1600	1417	1564	nt	nt	nt
Nc1c(C(=O)Nc2ccc(F)cc2)sc2nc(-c3ccco3)ccc12	4	9	11	nt	1512	nt	nt	nt	nt
O=C1N=c2ccccc2=C1c1sc(=S)n(NC(=O)c2cccc(O)c2)c1O	14	12	22*	2026	1790	2060*	35*	27*	22
COC(=O)c1cccc(NC(=O)/C=C/c2cccc([N+](=O)[O-])c2)c1	-4	0	-4	nt	1465	nt	nt	nt	nt
Cc1ccc2nc(N3CCN(S(=O)(=O)c4ccc(C)c(Cl)c4)CC3)c(C#N)cc2c1	29*	6	22*	nt	1637	nt	9	6	4
CN(C)S(=O)(=O)c1ccc(NC=O)cc1	5	12	3	2051	1417	1578	nt	nt	nt
O=C(NCC1CCCN(Cc2ccc3nonc3c2)C1)c1ccc(F)cc1 (stereo not given)	-6	-3	-2	1689	1600	1333	nt	nt	nt
Cc1sc(NC(=O)CSC2=NCCS2)nc1-c1ccccc1	7	3	-1	nt	1486	nt	nt	nt	nt
